Screens: PubChem, National Center for Advancing Translational Sciences (NCATS)
TDP1 cell CPT: DT40-hTDP1 cell growth loss with CPT; Potency, µM (titrated, usually from 46.2 µM), usual class: inhibitors; hit rate 12% among 420,000; chicken DT40 Tdp1-/-;hTDP1 cells + 20 nM CPT, ATP luminescence, 48 h; note: nearly all actives have a fitted effect of over 55% in size
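Cell growth measured by CellTiter-Glo luminescence after a minimum 48 h, 37 C compound exposure with 20 nM CPT in Tdp1-knockout DT40 cells stably expressing hTDP1, seeded 400/well; qHTS titration format.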
HT1080-NT tox: kills 2HG-producing HT-1080-NT fibrosarcoma cells | Potency, µM (titrated, usually from 46.1 µM), hits mostly cytotoxic | HT-1080-NT fibrosarcoma viability, CellTiter-Glo ATP luminescence, 48 h | hit rate 1.6% among 360,000;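 note: NT is the 2HG producing partner of a matched IDH1 knockdown line; nearly all actives have a fitted effect of over 55% in size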
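Toxicity toward the 2HG-producing NT line was scored as %Activity, normalised to DMSO and no-cell wells, from CellTiter-Glo luminescence after 48 hours' treatment.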
HT1080 IDH1KD tx: kills HT-1080 cells with IDH1 knockdown | HT-1080 IDH1 knockdown viability, ATP luminescence, 48 h | Potency, µM (titrated, usually from 46.1 µM), most hits filed as cytotoxic | hit rate 2% among 360,000
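Assay cells: HT-1080 with IDH1 knockdown, 750 per well, RPMI/5% FBS. Exposure: 48 h at 37 °C following 2 h pre-incubation. Read: CellTiter-Glo luminescence; fitted concentration-response, curve class assigned.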
IL-1B inflam inh: blocks inflammasome-driven IL-1 beta release | THP-1 LPS/ATP IL-1B secretion, AlphaLISA, 16 h; stronger effect = lower value | AID 743279 | activity change, % at 57.5 µM | hit rate 4.7% among 360,000; in the data active = activity change below about -50%; inconclusive = mostly about -30% to -49%
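Secreted IL-1B measured by AlphaLISA bead assay after 16 h compound exposure of THP-1 cells; compounds (final up to 57.5 uM) added 1 h before LPS (250 ng/mL) and ATP (1.25 mM) stimulation; lower signal means less secretion.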
DT40 TDP1 no CPT: qHTS for Inhibitors of human tyrosyl-DNA phosphodiesterase 1 (TDP1): qHTS in cells in absence of CPT | Potency, µM (doses to about 46.2 µM), actives largely listed as inhibitors | hit rate 15% among 420,000 | AID 686978, 2013 | DT40 Tdp1-/- hTDP1 cells, no CPT, ATP luminescence, 48 h; note: nearly all actives have a fitted effect of over 55% in size
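No-CPT arm: Tdp1-/-;hTDP1 DT40 cells (400/well) plus compounds, incubated ≥48 hr at 37 °C. Readout CellTiter-Glo luminescence.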
Large screens that a line does not name were inactive. Sampled rows, rich in hits. Any-hit rate of the full collection: about 19%. Unless noted, calls come from the whole dose curve; as a rule, active = well fitted curve in the direction sought with a large enough effect; inconclusive = small, poorly fitted or top-dose-only effect, or another doubt; inactive = no such curve, though single readings can be large; an effect the other way counts as inactive or inconclusive.

CCOC(=O)c1c(S(=O)(=O)N2CCC(C(=O)Nc3ccc(C)cc3C)CC2)c(C)n(C)c1C	none (no result: HT1080-NT tox, HT1080 IDH1KD tx, IL-1B inflam inh)
CCOC(=O)C1CCN(C2=NC(=O)/C(=C/c3ccc(Cl)cc3)S2)CC1	TDP1 cell CPT inconclusive, IL-1B inflam inh -50
COc1cc2c(-c3ccc4[nH]ccc4c3)c(-c3ccc(C#N)cc3)oc(=O)c2cc1OC	TDP1 cell CPT 15µM, DT40 TDP1 no CPT 5.8µM
OCCn1cnc2c(SCc3ccccc3)ncnc21	none
N#CCC(=O)N/N=C\c1ccccc1OC/C=C/c1ccccc1	TDP1 cell CPT 5.8µM, DT40 TDP1 no CPT 4.1µM
COc1cccc(Nc2ccc(C(=O)O)cc2[N+](=O)[O-])c1	none
CCCCCCC[n+]1ccc(/C=C/c2c(C)[nH]c3ccccc23)c2ccccc21	TDP1 cell CPT 1.3µM, DT40 TDP1 no CPT 1.3µM (no result: HT1080-NT tox, HT1080 IDH1KD tx, IL-1B inflam inh)
COc1ccc2oc(=O)c(C(C)=O)cc2c1	none
COc1ccc(S(=O)(=O)N2CCN(CCOc3ccccc3Cl)CC2)cc1OC	TDP1 cell CPT 23.1µM, DT40 TDP1 no CPT inconclusive
CCCn1cnnc1CNC(=O)[C@H]1O[C@@H](n2ccc(=O)[nH]c2=O)[C@H](O)[C@@H]1O	none
CCOC(=O)N1CCN(S(=O)(=O)c2ccc(C(=O)Nc3sc4c(c3C(N)=O)CC(C)(C)NC4(C)C)cc2)CC1	HT1080-NT tox inconclusive, HT1080 IDH1KD tx inconclusive
CN(C)c1ccc(C(CNS(=O)(=O)c2ccc3ccccc3c2)c2c[nH]c3ccccc23)cc1 (stereo unspecified)	TDP1 cell CPT inconclusive, DT40 TDP1 no CPT inconclusive
COc1ccc(Cl)cc1-c1nc(-c2ccc(NC(=O)c3cccs3)cc2)no1	TDP1 cell CPT inconclusive, DT40 TDP1 no CPT 21µM
O=C(CCSCCc1ccccn1)Nc1ccccc1C(F)(F)F	none (no result: HT1080-NT tox, HT1080 IDH1KD tx, IL-1B inflam inh)
NC1=NC(=Nc2cccc(Cl)c2)c2ccccc21	TDP1 cell CPT inconclusive, DT40 TDP1 no CPT inconclusive
O=C(CN1CCN(c2ccccn2)CC1)Nc1ccc(F)cc1F	none
Cc1ccccc1NC(=S)NCc1ccc(Cl)cc1	TDP1 cell CPT inconclusive, DT40 TDP1 no CPT 14.6µM
COc1ccccc1N1CSC2=C(C#N)C(c3ccc(SC)cc3)CC(=O)N2C1 (stereo unspecified)	TDP1 cell CPT inconclusive, DT40 TDP1 no CPT 23µM
COc1ccc(C(C(=O)NC2CCCCC2)N(Cc2cccs2)C(=O)Cc2c[nH]c3ccccc23)cc1OC (stereo unspecified)	TDP1 cell CPT 13µM, HT1080-NT tox inconclusive, HT1080 IDH1KD tx inconclusive, IL-1B inflam inh inconclusive, DT40 TDP1 no CPT 21µM
CCN(CC)CCN(Cc1cc2cc3c(cc2[nH]c1=O)OCO3)C(=S)NCc1ccco1	TDP1 cell CPT inconclusive, IL-1B inflam inh -63.4, DT40 TDP1 no CPT inconclusive
COCCn1c(SCC(=O)c2c(-c3ccccc3)n(C)c3ccccc23)nnc1-c1ccncc1	TDP1 cell CPT inconclusive, IL-1B inflam inh inconclusive, DT40 TDP1 no CPT inconclusive
Cc1cccc(-n2c(C)cc(C(=O)NC3CCCCC3)c2C)c1	TDP1 cell CPT inconclusive, IL-1B inflam inh -90, DT40 TDP1 no CPT 13µM
O=C(N/N=C/c1ccc[nH]1)c1cc(-c2cccs2)nc2ccccc12	TDP1 cell CPT inconclusive, HT1080-NT tox inconclusive, HT1080 IDH1KD tx inconclusive, DT40 TDP1 no CPT 21µM
C/C=C1/C(=O)C[C@@H]2[C@H]3CCC4=CC(=O)CC[C@]4(C)[C@@H]3CC[C@]12C	TDP1 cell CPT inconclusive, DT40 TDP1 no CPT 15µM (no result: HT1080-NT tox, HT1080 IDH1KD tx, IL-1B inflam inh)
O=C(OC1CC2CC1[C@H]1CCCCN1C2=O)N1CCCCC1 (stereo partly specified)	none
CC(=O)Nc1cccc(-c2ccnc3c2CC(C(=O)NCc2cccs2)O3)c1 (stereo unspecified)	TDP1 cell CPT 0.92µM, HT1080-NT tox inconclusive, HT1080 IDH1KD tx 0.651µM, DT40 TDP1 no CPT 0.651µM
COCCOC(=O)c1c(C)oc2ccc(OC(=O)c3c(OC)cccc3OC)cc12	TDP1 cell CPT inconclusive, DT40 TDP1 no CPT 16µM
CCCCNC(=O)C1C(c2ccc(C(F)(F)F)cc2)=Nc2ccccc2N1C(=O)C1CCN(C(C)=O)CC1 (stereo unspecified)	none
Cc1cc2c(cc1S(=O)(=O)CCC(=O)N(C)Cc1ccccc1)OCC(=O)N2	none
COc1cc(N)ccc1NC(=O)c1cc2ccccc2o1	none
CCn1ccnc1CN(C)Cc1cn(-c2cccc(C)c2)nc1-c1cccc(F)c1	TDP1 cell CPT 16µM, IL-1B inflam inh -62, DT40 TDP1 no CPT inconclusive
Nc1ccccc1SCC1CSc2nc3ccccc3c(=O)n21 (stereo unspecified)	none
